In all, about 5,500 compounds went through this assay and about 2,000 (36%) were called active. Not shown: some 18% with an inconclusive outcome. Cut-off read from the data, not from the text of the source: active = normalized growth mostly below about 0.91 (no sharp cut-off); inconclusive = no clear call, values can overlap the other calls; inactive = mostly above about 0.92. The list shows a part of the results.
Test: chemical genetic growth profiling, strain panel (AID 1159580);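 note: tested at 20 µM; growth read once vehicle control cultures reached saturation at 30 °C; 1 = growth at the plate median or of vehicle wells; lower values mean less growth of the strain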
Details: growth OD

Measured: normalized growth

COc1ccc2c(c1)[C@@]1(C)CCC(=O)C[C@H]1CC2
inactive: S. cerevisiae deletion strains, locus YAL013W, strain DEP1, hits give low values 0.984 | S. cerevisiae deletion strains, locus YAL021C, strain ccr4, hits give low values 0.989 | S. cerevisiae deletion strains, locus YAL026C, strain drs2, hits give low values 0.982 | S. cerevisiae deletion strains, locus YAL030W, strain snc1, hits give low values 0.959 | S. cerevisiae deletion strains, locus YBL061C, strain skt5, hits give low values 0.989 | S. cerevisiae deletion strains, locus YBR009C, strain hhf1, hits give low values 0.98 | S. cerevisiae deletion strains, locus YBR021W, strain FUR4, hits give low values 0.969 | S. cerevisiae deletion strains, locus YBR023C, strain chs3, hits give low values 0.98 | S. cerevisiae deletion strains, locus YBR171W, strain sec66, hits give low values 0.93 | S. cerevisiae deletion strains, locus YBR229C, strain ROT2, hits give low values 0.994 | S. cerevisiae deletion strains, locus YBR231C, strain swc5, hits give low values 0.986 | S. cerevisiae deletion strains, locus YBR279W, strain paf1, hits give low values 0.98 | S. cerevisiae deletion strains, locus YCL011C, strain gbp2, hits give low values 0.961 | S. cerevisiae deletion strains, locus YCL016C, strain dcc1, hits give low values 0.976 | S. cerevisiae deletion strains, locus YCL029C, strain bik1, hits give low values 0.985 | S. cerevisiae deletion strains, locus YCL061C, strain MRC1, hits give low values 0.949 | S. cerevisiae deletion strains, locus YCL069W, strain vba3, hits give low values 0.963 | S. cerevisiae deletion strains, locus YCR088W, strain abp1, hits give low values 0.978 | S. cerevisiae deletion strains, locus YDL005C, strain med2, hits give low values 0.954 | S. cerevisiae deletion strains, locus YDL035C, strain GPR1, hits give low values 1.01 | S. cerevisiae deletion strains, locus YDL040C, strain nat1, hits give low values 0.969 | S. cerevisiae deletion strains, locus YDL074C, strain BRE1, hits give low values 1.01 | S. cerevisiae deletion strains, locus YDL101C, strain DUN1, hits give low values 1 | S. cerevisiae deletion strains, locus YDL134C, strain PPH21, hits give low values 0.995 | S. cerevisiae deletion strains, locus YDL185W, strain tfp1, hits give low values 0.977 | S. cerevisiae deletion strains, locus YDL192W, strain arf1, hits give low values 0.98 | S. cerevisiae deletion strains, locus YDR001C, strain nth1, hits give low values 0.973 | S. cerevisiae deletion strains, locus YDR069C, strain doa4, hits give low values 0.963 | S. cerevisiae deletion strains, locus YDR101C, strain arx1, hits give low values 0.985 | S. cerevisiae deletion strains, locus YDR137W, strain rgp1, hits give low values 0.902 | S. cerevisiae deletion strains, locus YDR159W, strain sac3, hits give low values 0.937 | S. cerevisiae deletion strains, locus YDR162C, strain NBP2, hits give low values 1.01 | S. cerevisiae deletion strains, locus YDR195W, strain ref2 1.01 | S. cerevisiae deletion strains, locus YDR297W, strain sur2, hits give low values 0.98 | S. cerevisiae deletion strains, locus YDR318W, strain mcm21, hits give low values 0.975 | S. cerevisiae deletion strains, locus YDR334W, strain swr1, hits give low values 0.94 | S. cerevisiae deletion strains, locus YDR335W, strain msn5, hits give low values 0.967 | S. cerevisiae deletion strains, locus YDR388W, hits give low values 0.978 | S. cerevisiae deletion strains, locus YDR392W, strain spt3, hits give low values 0.938 | S. cerevisiae deletion strains, locus YDR502C, strain sam2, hits give low values 0.951 | S. cerevisiae deletion strains, locus YEL003W, strain gim4, hits give low values 0.942 | S. cerevisiae deletion strains, locus YEL037C, strain rad23, hits give low values 0.97 | S. cerevisiae deletion strains, locus YEL061C, strain CIN8 (second series), hits give low values 0.97 | S. cerevisiae deletion strains, locus YER015W, strain faa2, hits give low values 0.973 | S. cerevisiae deletion strains, locus YER016W, strain bim1, hits give low values 0.965 | S. cerevisiae deletion strains, locus YER110C, hits give low values 0.958 | S. cerevisiae deletion strains, locus YER111C, strain swi4, hits give low values 0.942 | S. cerevisiae deletion strains, locus YER155C, strain BEM2 (second series), hits give low values 0.899 | S. cerevisiae deletion strains, locus YER155C, strain BEM2, hits give low values 0.989 | S. cerevisiae deletion strains, locus YER167W, strain BCK2, hits give low values 0.996 | S. cerevisiae deletion strains, locus YFR010W, strain ubp6, hits give low values 0.992 | S. cerevisiae deletion strains, locus YGL078C, strain dbp3, hits give low values 0.983 | S. cerevisiae deletion strains, locus YGL086W, strain mad1, hits give low values 0.964 | S. cerevisiae deletion strains, locus YGL173C, strain kem1, hits give low values 0.949 | S. cerevisiae deletion strains, locus YGL227W, strain vid30, hits give low values 0.96 | S. cerevisiae deletion strains, locus YGL240W, strain doc1, hits give low values 0.923 | S. cerevisiae deletion strains, locus YGL248W, strain PDE1, hits give low values 0.998 | S. cerevisiae deletion strains, locus YGL253W, strain hxk2, hits give low values 0.932 | S. cerevisiae deletion strains, locus YGR135W, strain pre9, hits give low values 0.947 | S. cerevisiae deletion strains, locus YGR252W, strain gcn5, hits give low values 0.933 | S. cerevisiae deletion strains, locus YHR013C, strain ard1, hits give low values 0.966 | S. cerevisiae deletion strains, locus YHR027C, strain rpn1, hits give low values 0.965 | S. cerevisiae deletion strains, locus YHR079C, strain IRE1 (second series), hits give low values 0.977 | S. cerevisiae deletion strains, locus YHR094C, strain hxt1, hits give low values 0.968 | S. cerevisiae deletion strains, locus YHR129C, strain ARP1, hits give low values 0.992 | S. cerevisiae deletion strains, locus YHR142W, strain chs7, hits give low values 0.954 | S. cerevisiae deletion strains, locus YHR200W, strain rpn10, hits give low values 0.971 | S. cerevisiae deletion strains, locus YIL066C, strain RNR3, hits give low values 1.01 | S. cerevisiae deletion strains, locus YIL073C, strain SPO22, hits give low values 0.964 | S. cerevisiae deletion strains, locus YIL125W, strain kgd1, hits give low values 0.994 | S. cerevisiae deletion strains, locus YIR030C, strain dcg1, hits give low values 0.974 | S. cerevisiae deletion strains, locus YJL092W, strain hpr5, hits give low values 0.948 | S. cerevisiae deletion strains, locus YJL095W, strain BCK1 (second series), hits give low values 0.959 | S. cerevisiae deletion strains, locus YJL095W, strain BCK1, hits give low values 0.958 | S. cerevisiae deletion strains, locus YJL115W, strain asf1, hits give low values 0.936 | S. cerevisiae deletion strains, locus YJL129C, strain trk1, hits give low values 0.973 | S. cerevisiae deletion strains, locus YJL134W, strain LCB3, hits give low values 0.995 | S. cerevisiae deletion strains, locus YJL154C, strain vps35, hits give low values 0.958 | S. cerevisiae deletion strains, locus YJL164C, strain tpk1, hits give low values 0.972 | S. cerevisiae deletion strains, locus YJL166W, strain qcr8, hits give low values 0.96 | S. cerevisiae deletion strains, locus YJL168C, strain set2, hits give low values 0.951 | S. cerevisiae deletion strains, locus YJL187C, strain SWE1 (second series), hits give low values 0.998 | S. cerevisiae deletion strains, locus YKL009W, strain mrt4, hits give low values 0.997 | S. cerevisiae deletion strains, locus YKL068W, hits give low values 0.993 | S. cerevisiae deletion strains, locus YKL085W, strain MDH1 (second series), hits give low values 0.986 | S. cerevisiae deletion strains, locus YKL085W, strain MDH1, hits give low values 0.986 | S. cerevisiae deletion strains, locus YKL160W, strain elf1, hits give low values 0.977 | S. cerevisiae deletion strains, locus YKL190W, strain CNB1, hits give low values 0.994 | S. cerevisiae deletion strains, locus YKR001C, strain vps1, hits give low values 0.953 | S. cerevisiae deletion strains, locus YKR026C, strain gcn3, hits give low values 0.976 | S. cerevisiae deletion strains, locus YKR091W, strain srl3, hits give low values 0.968 | S. cerevisiae deletion strains, locus YLL001W, strain dnm1, hits give low values 0.951 | S. cerevisiae deletion strains, locus YLL026W, hits give low values 0.964 | S. cerevisiae deletion strains, locus YLL041C, strain sdh2, hits give low values 0.98 | S. cerevisiae deletion strains, locus YLR027C, strain aat2, hits give low values 0.968 | S. cerevisiae deletion strains, locus YLR039C, strain RIC1, hits give low values 0.96 | S. cerevisiae deletion strains, locus YLR058C, strain SHM2, hits give low values 0.995 | S. cerevisiae deletion strains, locus YLR102C, strain apc9, hits give low values 0.985 | S. cerevisiae deletion strains, locus YLR221C, strain rsa3, hits give low values 0.969 | S. cerevisiae deletion strains, locus YLR258W, strain gsy2, hits give low values 0.967 | S. cerevisiae deletion strains, locus YLR262C, strain YPT6 (second series), hits give low values 0.969 | S. cerevisiae deletion strains, locus YLR262C, strain YPT6, hits give low values 0.973 | S. cerevisiae deletion strains, locus YLR268W, strain sec22, hits give low values 0.965 | S. cerevisiae deletion strains, locus YLR320W, strain mms22, hits give low values 0.966 | S. cerevisiae deletion strains, locus YLR342W, strain FKS1, hits give low values 0.969 | S. cerevisiae deletion strains, locus YLR357W, strain rsc2, hits give low values 0.947 | S. cerevisiae deletion strains, locus YLR370C, strain arc18, hits give low values 0.953 | S. cerevisiae deletion strains, locus YLR371W, strain rom2, hits give low values 0.98 | S. cerevisiae deletion strains, locus YLR384C, strain iki3, hits give low values 0.969 | S. cerevisiae deletion strains, locus YLR418C, strain cdc73, hits give low values 0.956 | S. cerevisiae deletion strains, locus YML016C, strain PPZ1, hits give low values 0.989 | S. cerevisiae deletion strains, locus YML032C, strain rad52, hits give low values 0.988 | S. cerevisiae deletion strains, locus YML120C, strain ndi1, hits give low values 0.953 | S. cerevisiae deletion strains, locus YML124C, strain tub3, hits give low values 0.976 | S. cerevisiae deletion strains, locus YMR058W, strain fet3, hits give low values 0.948 | S. cerevisiae deletion strains, locus YMR078C, strain ctf18, hits give low values 0.965 | S. cerevisiae deletion strains, locus YMR125W, strain sto1, hits give low values 0.97 | S. cerevisiae deletion strains, locus YMR129W, hits give low values 0.994 | S. cerevisiae deletion strains, locus YMR205C, strain PFK2, hits give low values 0.976 | S. cerevisiae deletion strains, locus YMR223W, strain ubp8, hits give low values 0.98 | S. cerevisiae deletion strains, locus YMR231W, strain pep5, hits give low values 0.968 | S. cerevisiae deletion strains, locus YMR307W, strain GAS1, hits give low values 1 | S. cerevisiae deletion strains, locus YNL067W, strain RPL9B, hits give low values 0.975 | S. cerevisiae deletion strains, locus YNL071W, strain lat1, hits give low values 0.955 | S. cerevisiae deletion strains, locus YNL153C, strain GIM3, hits give low values 0.995 | S. cerevisiae deletion strains, locus YNL233W, strain BNI4, hits give low values 0.959 | S. cerevisiae deletion strains, locus YNL248C, strain rpa49, hits give low values 1.03 | S. cerevisiae deletion strains, locus YNL250W, strain rad50, hits give low values 0.968 | S. cerevisiae deletion strains, locus YNL271C, strain bni1, hits give low values 0.97 | S. cerevisiae deletion strains, locus YNL298W, strain CLA4, hits give low values 0.976 | S. cerevisiae deletion strains, locus YNL307C, strain MCK1, hits give low values 0.963 | S. cerevisiae deletion strains, locus YNL322C, strain KRE1 (second series), hits give low values 0.964 | S. cerevisiae deletion strains, locus YNL322C, strain KRE1, hits give low values 0.989 | S. cerevisiae deletion strains, locus YNR049C, strain mso1, hits give low values 0.932 | S. cerevisiae deletion strains, locus YNR052C, strain pop2, hits give low values 0.971 | S. cerevisiae deletion strains, locus YOL012C, strain htz1 1.7 | S. cerevisiae deletion strains, locus YOL147C, strain pex11, hits give low values 0.967 | S. cerevisiae deletion strains, locus YOR001W, strain rrp6, hits give low values 0.97 | S. cerevisiae deletion strains, locus YOR061W, strain CKA2, hits give low values 1 | S. cerevisiae deletion strains, locus YOR069W, strain VPS5, hits give low values 0.989 | S. cerevisiae deletion strains, locus YOR070C, strain gyp1, hits give low values 0.97 | S. cerevisiae deletion strains, locus YOR080W, strain dia2, hits give low values 0.956 | S. cerevisiae deletion strains, locus YOR083W, strain WHI5, hits give low values 0.969 | S. cerevisiae deletion strains, locus YOR106W, strain vam3, hits give low values 1 | S. cerevisiae deletion strains, locus YOR136W, strain idh2, hits give low values 0.98 | S. cerevisiae deletion strains, locus YOR144C, strain elg1, hits give low values 0.975 | S. cerevisiae deletion strains, locus YOR184W, strain ser1, hits give low values 0.92 | S. cerevisiae deletion strains, locus YOR265W, strain rbl2, hits give low values 0.973 | S. cerevisiae deletion strains, locus YOR270C, strain vph1, hits give low values 0.997 | S. cerevisiae deletion strains, locus YOR290C, strain snf2, hits give low values 0.957 | S. cerevisiae deletion strains, locus YOR316C, strain cot1, hits give low values 0.974 | S. cerevisiae deletion strains, locus YPL051W, strain arl3, hits give low values 0.985 | S. cerevisiae deletion strains, locus YPL078C, strain atp4, hits give low values 0.95 | S. cerevisiae deletion strains, locus YPL106C, strain sse1, hits give low values 0.928 | S. cerevisiae deletion strains, locus YPL240C, strain hsp82, hits give low values 0.977 | S. cerevisiae deletion strains, locus YPR119W, strain clb2, hits give low values 0.974 | S. cerevisiae deletion strains, locus YPR141C, strain kar3, hits give low values 0.976 | S. cerevisiae deletion strains, locus YPR163C, strain tif3, hits give low values 0.973 | S. cerevisiae deletion strains, locus YPR167C, strain met16, hits give low values 0.974 | S. cerevisiae deletion strains, strain wtn01, hits give low values 0.972 | S. cerevisiae strains, strain wild type, hits give low values 1.01

Reference: PubChem BioAssay AID1159580 (chemical genetic matrix, 2015)
